We go through 1 compound from ChEMBL document CHEMBL1961873, “Compounds: GSK PKIS; Assays: Nanosyn kinase panel” (2012).

The target of assay [1] is Sphingosine kinase 1 (Homo sapiens) (UniProt Q9NYA1). Conditions: at 1 µM.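 Note: mean SPHK1 inhibition value reported from the GSK PKIS kinase panel screen.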
The target of assay [2] is T1, Sphingosine kinase 2 (Homo sapiens) (UniProt Q9NRA0).
T1 sequence (whole entry): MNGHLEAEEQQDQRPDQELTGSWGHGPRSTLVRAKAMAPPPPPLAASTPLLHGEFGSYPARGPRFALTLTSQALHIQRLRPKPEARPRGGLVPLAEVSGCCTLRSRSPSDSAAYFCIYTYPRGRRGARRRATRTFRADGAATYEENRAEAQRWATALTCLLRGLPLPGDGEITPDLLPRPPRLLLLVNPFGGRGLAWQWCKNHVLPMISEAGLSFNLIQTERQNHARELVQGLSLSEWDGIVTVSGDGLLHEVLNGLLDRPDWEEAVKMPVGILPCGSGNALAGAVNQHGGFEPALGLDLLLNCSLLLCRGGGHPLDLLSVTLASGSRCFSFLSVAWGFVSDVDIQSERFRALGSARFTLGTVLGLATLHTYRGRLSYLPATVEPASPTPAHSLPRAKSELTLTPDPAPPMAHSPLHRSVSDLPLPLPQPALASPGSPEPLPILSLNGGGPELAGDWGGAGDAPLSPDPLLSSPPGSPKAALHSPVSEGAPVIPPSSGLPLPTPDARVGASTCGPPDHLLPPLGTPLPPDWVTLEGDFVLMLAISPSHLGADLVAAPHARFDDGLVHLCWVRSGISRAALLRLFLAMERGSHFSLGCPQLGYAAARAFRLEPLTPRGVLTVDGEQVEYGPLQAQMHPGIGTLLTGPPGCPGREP
Conditions: at 0.1 µM.

The target of assay [3] is T1, Sphingosine kinase 2 (Homo sapiens). Conditions: at 1 µM.
The target in assay [4] is Casein kinase II subunit alpha (Homo sapiens) (UniProt P68400). The settings on record: at 0.1 µM.
Chain of Casein kinase II subunit alpha (Homo sapiens) (P68400 whole entry, looked up): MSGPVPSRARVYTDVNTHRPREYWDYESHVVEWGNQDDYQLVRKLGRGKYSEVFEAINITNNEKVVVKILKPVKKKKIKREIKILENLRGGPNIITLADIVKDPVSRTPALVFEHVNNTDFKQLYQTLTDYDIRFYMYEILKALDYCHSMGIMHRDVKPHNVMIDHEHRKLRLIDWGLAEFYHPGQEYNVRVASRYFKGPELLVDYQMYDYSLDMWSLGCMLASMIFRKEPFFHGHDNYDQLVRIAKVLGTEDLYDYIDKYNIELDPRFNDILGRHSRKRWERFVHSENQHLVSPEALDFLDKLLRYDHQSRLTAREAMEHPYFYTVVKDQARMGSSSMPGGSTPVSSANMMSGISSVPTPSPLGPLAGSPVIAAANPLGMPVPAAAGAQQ
For assay [5] the target is unchanged. Conditions: at 1 µM.
Assay [6] deals with T2, Inhibitor of nuclear factor kappa-B kinase subunit alpha (Homo sapiens) (UniProt O15111).
T2 sequence (whole entry): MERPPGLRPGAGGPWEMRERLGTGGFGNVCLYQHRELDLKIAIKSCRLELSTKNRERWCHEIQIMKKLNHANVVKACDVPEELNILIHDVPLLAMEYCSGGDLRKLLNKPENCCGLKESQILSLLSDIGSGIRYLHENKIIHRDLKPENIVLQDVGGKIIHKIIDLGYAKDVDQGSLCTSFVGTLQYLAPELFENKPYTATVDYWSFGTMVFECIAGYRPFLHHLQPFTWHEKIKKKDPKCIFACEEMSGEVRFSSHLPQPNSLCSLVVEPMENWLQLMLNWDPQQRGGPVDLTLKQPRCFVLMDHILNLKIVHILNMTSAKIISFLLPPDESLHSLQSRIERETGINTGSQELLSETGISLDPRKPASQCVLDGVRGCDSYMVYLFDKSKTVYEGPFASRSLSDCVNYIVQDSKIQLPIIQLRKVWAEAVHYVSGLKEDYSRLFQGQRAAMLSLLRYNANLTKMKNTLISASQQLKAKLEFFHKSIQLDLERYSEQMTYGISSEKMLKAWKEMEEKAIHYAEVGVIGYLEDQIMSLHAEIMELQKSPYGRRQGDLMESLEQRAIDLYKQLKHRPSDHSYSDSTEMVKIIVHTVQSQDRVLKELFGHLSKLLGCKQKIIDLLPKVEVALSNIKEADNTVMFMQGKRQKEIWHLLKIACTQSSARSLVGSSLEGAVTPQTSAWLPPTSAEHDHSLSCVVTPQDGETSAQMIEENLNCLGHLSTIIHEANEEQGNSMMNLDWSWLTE
Conditions: at 0.1 µM.

The target in assay [7] is T2, Inhibitor of nuclear factor kappa-B kinase subunit alpha (Homo sapiens). The settings on record: at 1 µM.
The target in assay [8] is T3, Inhibitor of nuclear factor kappa-B kinase subunit beta (Homo sapiens) (UniProt O14920).
T3 sequence (whole entry): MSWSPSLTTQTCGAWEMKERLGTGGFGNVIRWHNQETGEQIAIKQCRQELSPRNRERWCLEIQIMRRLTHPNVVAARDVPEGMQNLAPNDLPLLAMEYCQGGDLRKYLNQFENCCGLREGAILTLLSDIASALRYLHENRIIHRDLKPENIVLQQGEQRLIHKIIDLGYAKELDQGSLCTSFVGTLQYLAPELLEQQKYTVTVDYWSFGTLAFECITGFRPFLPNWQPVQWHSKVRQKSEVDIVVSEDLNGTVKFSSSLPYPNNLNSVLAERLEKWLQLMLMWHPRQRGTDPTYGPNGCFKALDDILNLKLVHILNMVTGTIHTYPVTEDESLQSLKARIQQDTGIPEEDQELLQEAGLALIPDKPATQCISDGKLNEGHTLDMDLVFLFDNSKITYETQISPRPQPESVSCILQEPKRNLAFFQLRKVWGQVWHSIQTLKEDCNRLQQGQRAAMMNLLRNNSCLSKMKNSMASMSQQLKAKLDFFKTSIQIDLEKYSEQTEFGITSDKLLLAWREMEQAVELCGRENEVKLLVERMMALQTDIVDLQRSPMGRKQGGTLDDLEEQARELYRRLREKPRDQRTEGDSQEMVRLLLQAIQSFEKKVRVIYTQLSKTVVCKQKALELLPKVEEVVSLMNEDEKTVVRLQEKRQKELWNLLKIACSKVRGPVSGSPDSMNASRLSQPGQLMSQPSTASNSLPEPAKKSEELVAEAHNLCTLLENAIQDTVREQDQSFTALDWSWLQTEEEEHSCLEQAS
Conditions: at 0.1 µM.

In assay [9] the target is T3, Inhibitor of nuclear factor kappa-B kinase subunit beta (Homo sapiens). The settings on record: at 1 µM.
Assay [10] concerns the target T4, Inhibitor of nuclear factor kappa-B kinase subunit epsilon (Homo sapiens) (UniProt Q14164).
T4 sequence (whole entry): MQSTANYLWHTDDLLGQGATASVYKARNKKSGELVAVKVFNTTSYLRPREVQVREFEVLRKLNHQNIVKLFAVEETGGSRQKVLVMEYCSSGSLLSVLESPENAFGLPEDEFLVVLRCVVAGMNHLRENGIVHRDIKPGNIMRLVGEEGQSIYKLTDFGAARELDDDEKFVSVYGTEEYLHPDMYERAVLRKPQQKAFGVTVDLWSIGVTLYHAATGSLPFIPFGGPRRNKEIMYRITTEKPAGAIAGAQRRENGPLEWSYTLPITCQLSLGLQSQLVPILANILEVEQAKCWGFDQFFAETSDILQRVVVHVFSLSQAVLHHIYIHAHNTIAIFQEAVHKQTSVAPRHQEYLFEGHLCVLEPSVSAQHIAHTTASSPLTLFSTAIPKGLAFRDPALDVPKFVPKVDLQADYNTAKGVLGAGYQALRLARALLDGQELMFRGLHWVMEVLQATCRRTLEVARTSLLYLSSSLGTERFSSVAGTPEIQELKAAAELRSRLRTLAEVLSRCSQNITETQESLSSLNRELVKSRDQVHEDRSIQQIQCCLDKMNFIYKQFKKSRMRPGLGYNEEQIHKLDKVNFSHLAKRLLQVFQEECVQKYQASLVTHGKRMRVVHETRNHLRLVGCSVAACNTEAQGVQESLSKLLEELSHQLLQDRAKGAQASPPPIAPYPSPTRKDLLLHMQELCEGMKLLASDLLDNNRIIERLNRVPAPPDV
The settings on record: at 0.1 µM.

For assay [11], the target named is T4, Inhibitor of nuclear factor kappa-B kinase subunit epsilon (Homo sapiens). Conditions: at 1 µM.
Assay [12] deals with T5, Serine/threonine-protein kinase Nek1 (Homo sapiens) (UniProt Q96PY6).
T5 sequence (whole entry): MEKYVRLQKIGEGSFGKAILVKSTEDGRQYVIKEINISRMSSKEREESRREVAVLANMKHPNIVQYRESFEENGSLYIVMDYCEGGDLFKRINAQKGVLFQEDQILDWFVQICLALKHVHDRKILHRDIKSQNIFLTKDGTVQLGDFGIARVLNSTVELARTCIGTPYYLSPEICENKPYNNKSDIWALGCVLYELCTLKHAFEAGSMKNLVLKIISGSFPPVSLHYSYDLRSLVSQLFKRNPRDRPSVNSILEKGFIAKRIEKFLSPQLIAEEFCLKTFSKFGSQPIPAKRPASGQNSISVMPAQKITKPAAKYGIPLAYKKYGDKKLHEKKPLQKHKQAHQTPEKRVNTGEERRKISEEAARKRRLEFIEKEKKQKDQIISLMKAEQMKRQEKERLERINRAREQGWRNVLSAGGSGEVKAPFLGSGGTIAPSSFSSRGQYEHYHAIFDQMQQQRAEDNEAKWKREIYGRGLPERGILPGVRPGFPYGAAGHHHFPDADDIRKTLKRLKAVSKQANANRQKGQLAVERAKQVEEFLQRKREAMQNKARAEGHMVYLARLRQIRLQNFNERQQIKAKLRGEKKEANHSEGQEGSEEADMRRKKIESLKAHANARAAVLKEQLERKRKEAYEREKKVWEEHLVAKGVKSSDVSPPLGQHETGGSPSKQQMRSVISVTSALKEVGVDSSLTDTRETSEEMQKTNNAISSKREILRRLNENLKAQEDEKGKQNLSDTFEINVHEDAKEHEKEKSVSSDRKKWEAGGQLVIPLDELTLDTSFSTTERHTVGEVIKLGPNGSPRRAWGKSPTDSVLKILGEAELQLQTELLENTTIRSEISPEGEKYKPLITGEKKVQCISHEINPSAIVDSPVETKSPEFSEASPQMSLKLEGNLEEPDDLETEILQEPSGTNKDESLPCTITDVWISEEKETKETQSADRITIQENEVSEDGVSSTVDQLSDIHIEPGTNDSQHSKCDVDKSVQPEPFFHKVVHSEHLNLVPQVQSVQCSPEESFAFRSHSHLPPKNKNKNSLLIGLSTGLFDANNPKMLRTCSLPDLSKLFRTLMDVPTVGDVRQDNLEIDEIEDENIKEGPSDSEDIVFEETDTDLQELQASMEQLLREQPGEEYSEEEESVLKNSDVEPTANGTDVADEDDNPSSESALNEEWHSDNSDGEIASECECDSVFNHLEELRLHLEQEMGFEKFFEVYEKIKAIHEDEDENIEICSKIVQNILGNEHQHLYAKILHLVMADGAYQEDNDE
Conditions: at 0.1 µM.

The target of assay [13] is T5, Serine/threonine-protein kinase Nek1 (Homo sapiens). The settings on record: at 1 µM.
The target in assay [14] is T6, Serine/threonine-protein kinase Nek2 (Homo sapiens) (UniProt P51955).
T6 sequence (whole entry): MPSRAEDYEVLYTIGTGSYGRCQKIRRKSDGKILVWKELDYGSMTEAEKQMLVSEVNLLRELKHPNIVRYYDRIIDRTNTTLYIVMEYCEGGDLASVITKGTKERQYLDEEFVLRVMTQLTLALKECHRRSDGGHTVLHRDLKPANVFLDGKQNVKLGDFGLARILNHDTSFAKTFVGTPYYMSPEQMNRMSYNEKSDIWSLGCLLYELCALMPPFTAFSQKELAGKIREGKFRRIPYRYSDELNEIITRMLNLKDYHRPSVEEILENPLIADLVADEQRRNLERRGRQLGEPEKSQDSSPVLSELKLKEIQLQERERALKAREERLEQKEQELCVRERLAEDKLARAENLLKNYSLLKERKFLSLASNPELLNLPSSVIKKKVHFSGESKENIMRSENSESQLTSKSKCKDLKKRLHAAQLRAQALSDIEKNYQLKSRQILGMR
Conditions: at 0.1 µM.

Assay [15] concerns the target T6, Serine/threonine-protein kinase Nek2 (Homo sapiens). The settings on record: at 1 µM.
The target of assay [16] is Serine/threonine-protein kinase Nek6 (Homo sapiens) (UniProt Q9HC98). The settings on record: at 0.1 µM.
Chain of Serine/threonine-protein kinase Nek6 (Homo sapiens) (Q9HC98 whole entry): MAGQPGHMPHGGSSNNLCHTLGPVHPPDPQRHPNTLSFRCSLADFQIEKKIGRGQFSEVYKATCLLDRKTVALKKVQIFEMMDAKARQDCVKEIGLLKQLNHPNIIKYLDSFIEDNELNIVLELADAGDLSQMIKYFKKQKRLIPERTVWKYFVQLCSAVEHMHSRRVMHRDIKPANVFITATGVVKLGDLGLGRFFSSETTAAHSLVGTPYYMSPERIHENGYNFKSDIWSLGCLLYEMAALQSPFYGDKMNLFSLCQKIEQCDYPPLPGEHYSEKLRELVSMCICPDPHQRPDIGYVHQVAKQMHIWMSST
Assay [17] shares this target. The settings on record: at 1 µM.
Assay [18] has as its target Serine/threonine-protein kinase Nek7 (Homo sapiens) (UniProt Q8TDX7). The settings on record: at 0.1 µM.
The target is the same in assay [19]. The settings on record: at 1 µM.
Assay [20] concerns the target T7, Serine/threonine-protein kinase Nek9 (Homo sapiens) (UniProt Q8TD19).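 Note: reported value is the mean percent inhibition of NEK9.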
T7 sequence (whole entry): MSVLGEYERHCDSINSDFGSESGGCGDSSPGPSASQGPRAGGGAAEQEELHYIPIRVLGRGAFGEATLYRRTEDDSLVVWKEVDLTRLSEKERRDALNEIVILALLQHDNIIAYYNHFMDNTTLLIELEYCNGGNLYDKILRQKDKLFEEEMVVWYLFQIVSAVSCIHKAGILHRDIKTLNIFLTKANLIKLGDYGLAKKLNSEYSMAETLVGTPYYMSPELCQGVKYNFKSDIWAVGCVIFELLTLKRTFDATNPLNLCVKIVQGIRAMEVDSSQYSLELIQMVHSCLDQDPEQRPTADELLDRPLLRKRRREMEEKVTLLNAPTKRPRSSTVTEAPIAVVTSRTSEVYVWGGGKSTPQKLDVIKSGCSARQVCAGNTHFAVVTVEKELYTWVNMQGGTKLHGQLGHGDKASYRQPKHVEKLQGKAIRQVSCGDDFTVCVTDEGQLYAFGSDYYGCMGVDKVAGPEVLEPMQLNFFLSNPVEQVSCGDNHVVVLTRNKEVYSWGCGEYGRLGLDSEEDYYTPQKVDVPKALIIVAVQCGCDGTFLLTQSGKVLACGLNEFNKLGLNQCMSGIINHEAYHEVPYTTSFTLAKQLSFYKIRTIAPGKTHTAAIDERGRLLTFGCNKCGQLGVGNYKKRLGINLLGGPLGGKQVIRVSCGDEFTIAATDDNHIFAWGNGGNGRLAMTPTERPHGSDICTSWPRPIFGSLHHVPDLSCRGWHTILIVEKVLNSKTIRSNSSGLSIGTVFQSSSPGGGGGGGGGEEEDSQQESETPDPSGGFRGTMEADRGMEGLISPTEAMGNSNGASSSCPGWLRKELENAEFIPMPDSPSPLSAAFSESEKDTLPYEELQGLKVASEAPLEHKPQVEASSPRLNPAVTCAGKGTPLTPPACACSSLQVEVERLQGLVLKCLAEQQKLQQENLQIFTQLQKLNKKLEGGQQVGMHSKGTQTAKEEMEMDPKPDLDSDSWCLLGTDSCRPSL
Conditions: at 0.1 µM.

The term inhibition denotes the change of the read-out against control, counted positive when it falls.

Chain of Serine/threonine-protein kinase Nek7 (Homo sapiens) (Q8TDX7 whole entry, looked up): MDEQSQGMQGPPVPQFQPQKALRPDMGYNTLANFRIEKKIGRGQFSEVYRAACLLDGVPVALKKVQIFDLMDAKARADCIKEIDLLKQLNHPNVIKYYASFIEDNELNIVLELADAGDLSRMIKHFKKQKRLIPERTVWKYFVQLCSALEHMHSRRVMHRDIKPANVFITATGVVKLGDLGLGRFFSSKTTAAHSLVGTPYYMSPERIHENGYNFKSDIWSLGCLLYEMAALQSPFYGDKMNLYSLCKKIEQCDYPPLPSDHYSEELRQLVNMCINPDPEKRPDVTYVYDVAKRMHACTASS
Chain of Sphingosine kinase 1 (Homo sapiens) (Q9NYA1 whole entry): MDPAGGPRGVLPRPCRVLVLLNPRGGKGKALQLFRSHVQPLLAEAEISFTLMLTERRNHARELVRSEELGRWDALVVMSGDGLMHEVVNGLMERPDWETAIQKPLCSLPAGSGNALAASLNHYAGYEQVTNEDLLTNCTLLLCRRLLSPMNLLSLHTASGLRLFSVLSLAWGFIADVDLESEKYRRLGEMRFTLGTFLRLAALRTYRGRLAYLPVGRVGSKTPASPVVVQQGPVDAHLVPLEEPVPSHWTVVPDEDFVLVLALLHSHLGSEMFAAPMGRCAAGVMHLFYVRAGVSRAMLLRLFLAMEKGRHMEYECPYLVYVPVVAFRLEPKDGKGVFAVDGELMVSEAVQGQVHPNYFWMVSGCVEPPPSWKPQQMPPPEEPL

For `COc1cccc(-c2c[nH]c3c(N/N=C/c4ccncc4)ncnc23)c1`, the inhibition in assay [1] is 0.2%; in [2], 1.73%; in [3], -1%; in assay [4], 8.8%; in assay [5], 43.7%; in assay [6] it was 9.76%. The inhibition in assay [7] stood at 9.01%; in assay [8], 2.82%; in assay [9], 1.73%; in [10], 2.96%; in assay [11] it was 16.8%; in [12], 1.94%. For the same compound, the inhibition in [13] is 10.6%; in assay [14] it was 2.57%; in [15], 2.88%; in assay [16] it was 3.57%; in assay [17] it was -1.66%; in [18], 2.88%. Further, the inhibition is 3.62% in assay [19] and 4.67% in assay [20].
